High-throughput results: PubChem, National Center for Advancing Translational Sciences (NCATS)
An excerpt weighted towards active compounds, which were near 0.43% of everything screened.
N370S GC mod: qHTS Assay for Inhibitors and Activators of N370S glucocerebrosidase as a Potential Chaperone Treatment of Gaucher Disease | Lysosomal acid glucosylceramidase (Homo sapiens), P04062 | N370S GC spleen homogenate, 4MU-glucoside fluorescence | Potency, µM (highest dose often 59.4 µM), for the others: at the top dose activity change, negative = inhibition, hits mostly inhibitors | 330,000 compounds, 0.092% hits | AID 2101, 2009;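 also: potency is read from the fitted curve at half-maximal effect; 0% = full enzyme activity and -100% = no enzyme basal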
GLA spleen mod: qHTS Assay for Inhibitors and Activators of Human alpha-Galactosidase From Spleen Homogenate; Alpha-galactosidase A (Homo sapiens), P06280; AID 2107, 2009; human spleen homogenate, 4MU-alpha-Gal fluorescence, 40 min; 240,000 compounds, 0.008% hits; Potency, µM (titrated, usually from 80 µM), without a hit: top-dose activity change, negative = inhibition, most hits filed as inhibitors;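 also: potency is read from the fitted curve at half-maximal effect; 0% = enzyme with vehicle and -100% = no enzyme basal signal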
Target sequence (P06280 32-429 limits assumed): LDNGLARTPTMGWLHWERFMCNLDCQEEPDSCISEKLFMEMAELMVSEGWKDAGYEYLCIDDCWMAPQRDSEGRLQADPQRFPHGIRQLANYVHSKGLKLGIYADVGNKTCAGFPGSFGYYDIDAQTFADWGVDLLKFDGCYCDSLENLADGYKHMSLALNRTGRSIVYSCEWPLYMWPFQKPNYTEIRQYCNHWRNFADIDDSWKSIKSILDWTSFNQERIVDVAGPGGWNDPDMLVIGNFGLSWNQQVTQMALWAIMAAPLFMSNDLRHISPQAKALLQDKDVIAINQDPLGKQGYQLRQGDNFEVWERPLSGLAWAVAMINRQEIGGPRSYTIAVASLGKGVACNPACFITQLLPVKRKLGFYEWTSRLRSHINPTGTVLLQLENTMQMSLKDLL
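Inhibition or activation of alpha-galactosidase in human spleen homogenate is scored by 4-MU fluorescence after 40 min at 37C, pH 5.0, with 1 mM substrate. AC50s come from concentration-response fitted to the Hill equation.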
GAA glycogen mod: qHTS Assay for Inhibitors and Activators of Human alpha-Glucosidase Cleavage of Glycogen | AID 2100, 2009 | 300,000 compounds, 0.38% hits | Lysosomal alpha-glucosidase (Homo sapiens), P10253 | Potency, µM (top dose mostly 76.4 µM), for the others: at the highest dose activity change, negative = inhibition, hits mostly inhibitors | recombinant GAA, glycogen substrate, Amplex Red glucose oxidase fluorescence;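 also: potency is read from the fitted curve at half-maximal effect; 0% = full enzyme reaction and -100% = no-enzyme basal signal; the screen sought inhibitors and activators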
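Natural-substrate format: glycogen cleavage by 4 nM human enzyme, glucose read by Amplex Red coupling (Ex 573, Em 610 nm). Normalized to enzyme and no-enzyme controls.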
GAA inhib: qHTS Assay for Inhibitors of Human alpha-Glucosidase as a Potential Chaperone Treatment of Pompe Disease; 200,000 compounds, 0.005% hits; Lysosomal alpha-glucosidase (Homo sapiens), P10253; AID 1466, 2008; Potency, µM (series often up to 76.9 µM), without a hit: at the top dose activity change, negative = inhibition, most hits filed as inhibitors; purified human GAA, 4-MU-alpha-glucoside fluorescence;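 also: potency is read from the fitted curve at half-maximal effect; plate controls were uninhibited enzyme wells for no effect and no-enzyme background for full effect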
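AC50 values come from Hill fits of compound titrations (up to 77 uM) against 4 nM human enzyme. Substrate 4-methylumbelliferyl-alpha-D-pyranoside at 400 uM, pH 5.0 citrate buffer, 20 min room temperature; fluorescence Ex 365/Em 440 after alkaline stop.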
GLA inh pH 4.5: qHTS Assay for Inhibitors of Human alpha-Galactosidase at pH 4.5; 230,000 tested, under 10 active; Alpha-galactosidase A (Homo sapiens), P06280; purified enzyme, 4-MU-alpha-Gal fluorescence, pH 4.5; activity change, negative = inhibition, % at 105 µM;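 also: 0% = full activity with enzyme and -100% = basal without enzyme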
GAA spleen mod: qHTS Assay for Inhibitors and Activators of Human alpha-Glucosidase From Spleen Homogenate. human spleen homogenate, 4-MU-alpha-glucoside fluorescence. AID 2112, 2009. 240,000 compounds, 0.006% hits. Lysosomal alpha-glucosidase (Homo sapiens), P10253. Potency, µM (titrated, usually from 79.9 µM), for inactives: at the highest dose activity change, negative = inhibition, usual class: inhibitors;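 also: potency is read from the fitted curve at half-maximal effect; 0% = enzyme with vehicle and -100% = no enzyme basal signal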
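Human spleen homogenate (1 ug) incubated with compounds and 1 mM 4-methylumbelliferyl-alpha-D-glucopyranoside in pH 5.0 citrate/phosphate buffer, 37 C, 40 min. Stopped at pH 10; 4-MU fluorescence (Ex 365/Em 440 nm); AC50 by Hill fit.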
An asterisk follows results filed as active; ? = inconclusive; . = not tested or not shown; [ ] = remark or other dose. Calls follow the shape of the dose curve; as a rule, active = well fitted curve in the direction sought with a large enough effect; inconclusive = small, poorly fitted or top-dose-only effect, or another doubt; inactive = no such curve, though single readings can be large; an effect the other way counts as inactive or inconclusive.

SMILES	N370S GC mod	GLA spleen mod	GAA glycogen mod	GAA inhib	GLA inh pH 4.5	GAA spleen mod
Cc1c(NC(=O)/C(C#N)=C/c2ccc(-c3cccc(Cl)c3)o2)c(=O)n(-c2ccccc2)n1C	-11%	-9%	-8%	?	-9	-7%
COc1cc(OC)c2c(c1C(CCN1CCCC(C)C1)c1ccc(N(C)C)cc1)OC(=O)CC2c1ccc(N(C)C)cc1 (stereo unspecified)	?	6%	.	.	.	3%
COc1cc(/C=C2\N=C3CCCCCN3C2=O)ccc1O	-17%	-2%	-25%	-10%	-10	-9%
COc1ccc(-n2nnnc2SCC(=O)c2ccc(O)c(O)c2)cc1	-7%	-2%	8.8µM*	-10%	-4	-5%
CCNS(=O)(=O)c1ccc(C)cc1	-2%	-5%	.	.	.	-7%
O=C(O)/C=C\c1ccc(O)c(O)c1	-9%[21.6 µM]	-10%[29.1 µM]	.	.	-4	-3%[29.1 µM]
CCOC(=O)CNc1c(-c2ccc(O)cc2)nc2ccccn12	-10%	-10%	35µM*	0%	-3	4%
C=CC(=O)OCC(CO)(COC(=O)C=C)COC(=O)C=C	0%	4%	.	.	.	7%
C=CC1=C2C=C(C3CC3)N(C3CCCC3)C=C2C(=O)C(C)(OC(=O)c2ccco2)C1=O (stereo unspecified)	-1%[12.8 µM]	0%[17.5 µM]	.	.	9	-7%[17.4 µM]
O=C1C2C3C=CC(CC3)C2C(=O)N1/N=C/c1ccc(O)c(O)c1 (stereo unspecified)	0%	-1%	7.1µM*	-1%	-3	-4%
CCOc1ccc(NC(=O)N(CCN2CCOCC2)Cc2ccc3c(c2)CCCN3CC)cc1	0%	17%	8.9µM*	0%	8	-14%
Oc1ccccc1Nc1nc(NCc2ccccc2)c2ccccc2n1	11µM*	3%	7.1µM*	-13%	-9	-1%
CC1=CC23C(=O)C(C=C(CO)[C@@H](O)[C@]2(O)[C@H]1O)[C@H]1[C@@H](C[C@H]3C)C1(C)C (stereo partly specified)	-5%	-3%	.	.	.	-4%
O=C(O)c1ccccc1C(=O)NNc1ccc(F)cc1	2%	11%	28µM*	-9%	8	2%
Cc1cccc(CNc2ccnc(-c3ccccc3C(F)(F)F)n2)c1	14µM*	4%	.	.	.	-12%
Oc1ccc(N2CCN(C(c3cccs3)c3nnnn3CCc3ccccc3)CC2)cc1 (stereo unspecified)	?	-2%	28µM*	-5%	-2	-3%
Cc1ccccc1Nc1c(-c2ccccn2)nc2ccccn12	-10%	-1%	?	-2%	-3	-1%
O=C(O)c1ccc(/C=N/n2cc(-c3ccccc3)[nH]c2=S)cc1	-2%	10%	28µM*	.	1	-1%
O=[N+]([O-])/C(C=Nc1ccccc1O)=C\Nc1ccccc1O	-13%	-8%	3.5µM*	.	-5	-1%
C=CCc1cc(/C=C/c2nc(O)c([N+](=O)[O-])c(=O)[nH]2)cc(OC)c1O	-13%	-2%	11µM*	?	-11	-26%
Oc1ccc(/C=N/Nc2ccc(Cl)nn2)cc1O	-7%	.	6.3µM*	.	.	.
CC(C)[C@H](NC(=O)[C@@H](Cc1c[nH]c2ccccc12)NC(=O)[C@H](Cc1ccc(O)cc1)NC(=O)[C@@H](N)CC(=O)O)C(=O)N[C@H](Cc1c[nH]c2ccccc12)C(=O)N[C@H](Cc1c[nH]c2ccccc12)C(=O)N[C@@H](CCCCN)C(N)=O	-1%	24%	.	.	.	4%
CC1(C)CC(=O)C2=C(C1)NC1=C(C(=O)c3ccccc31)C2c1cc([N+](=O)[O-])ccc1O (stereo unspecified)	14µM*	0%	-24%	.	-4	-4%
Cc1sc(NC(=O)c2ccccc2)c(C(c2ccccn2)N2CCN(CCO)CC2)c1C (stereo unspecified)	11%	12%	-10%	-1%	-8	-1%
Cc1ccc(Nc2c(-c3ccc(C)o3)nc3cnccn23)cc1	0%	3%	-17%	-2%	-2	5%
SMILES	N370S GC mod	GLA spleen mod	GAA glycogen mod	GAA inhib	GLA inh pH 4.5	GAA spleen mod
CC(C)=C1C(=O)NN(c2ccc(F)c(Cl)c2)C1=O	24%	-12%	25µM*	-1%	3	1%
CCC(Nc1ncnc2ccc(-c3c(C)noc3C)cc12)c1ccccc1 (stereo unspecified)	-6%	16%	.	.	.	0%
O=[N+]([O-])c1cc2nc(O)c(O)nc2cc1[N+](=O)[O-]	13µM*	-3%	.	.	-10	-10%
Cc1ccc2oc(=O)c(/C=C(\O)C(C)(C)C)nc2c1	10%	10%	6.3µM*	-7%	-3	1%
Cn1cc(CN(CCCN2CCOCC2)C(=S)Nc2cccc(Cl)c2)c2ccccc21	10µM*	3%	-20%	1%	-2	-2%
CC1Sc2ccc(S(=O)(=O)CCC(=O)Nc3ccccc3Cl)cc2NC1=O (stereo unspecified)	?	.	-6%[76.3 µM]	.	.	.
CCOC(=O)C1CCCN(Cc2nc(N)nc(Nc3ccccc3)n2)C1 (stereo unspecified)	-12%	6%	4µM*	?	3	5%
CCCCC/C=C\C\C=C/C=C/C=C/[C@@H](SCC(N)C(=O)NCC(=O)O)[C@@H](O)CCCC(=O)O (stereo partly specified)	4%	0%	.	.	-1	-7%
Cc1ccc(C2C3=C(CC(C)(C)CC3=O)OC3=C2C(=O)CC(C)(C)C3)cc1	0%	1%	-9%	6%	-1	-2%
CC(C)Oc1ccc(CNC(=O)c2ccc(NC(=O)N3CC(C)Sc4ccccc43)cc2)cc1 (stereo unspecified)	.	.	-7%[76.3 µM]	.	.	.
CCCCCCCCC/C=C/CC1CC(=O)OC1=O (stereo unspecified)	1%	-4%	.	.	.	-8%
OC[C@H]1OC(O)(CN2CCOCC2)[C@H](O)[C@@H]1O (stereo partly specified)	-8%	-6%	.	.	.	-12%
NC(=O)c1c(NC(NC(=O)c2ccco2)C(=O)c2ccc(Cl)cc2)sc2c1CCCC2 (stereo unspecified)	26%	-7%	-1%	-12%	-3	-17%
CC[C@H](C)[C@H](NC(=O)[C@@H]1CCCN1C(=O)[C@H](Cc1cnc[nH]1)NC(=O)[C@@H](NC(=O)[C@H](Cc1ccc(O)cc1)NC(=O)[C@@H](NC(=O)[C@H](CCCN=C(N)N)NC(=O)CNC)C(C)C)[C@@H](C)CC)C(=O)O	-2%	1%	.	.	.	1%
O=C(O)[C@H]1O[C@@H](Oc2ccc3ccc(=O)oc3c2)[C@H](O)[C@@H](O)[C@@H]1O	2%	-6%	.	.	.	6%
O=C(O)c1ccccc1C(=O)NNc1ccc(Cl)cc1Cl	1%	-6%	16µM*	4%	1	2%
COc1cc(O)c2c(c1)oc(=O)c1c3cc(O)c(O)cc3oc21	-23%	1%	.	.	.	-10%
COC(=O)C1=C(C)N(Cc2ccc(C)cc2)C(=O)/C1=C\c1cc(OC)c(OC)c(OC)c1	-18%	-4%	-5%	-2%	-2	-4%
CCn1nc(C)cc1Nc1ccccc1	?	3%	14µM*	-11%	-8	-5%
Cc1ccc(S(=O)(=O)Nc2cc(C)c(O)cc2C)cc1	-9%	5%	3.5µM*	4%	3	3%
CC(C)(C)NC(=O)C1CCN(S(=O)(=O)c2cccc3nsnc23)CC1	9%	.	-7%[76.3 µM]	.	.	.
